These results are taken from PubChem BioAssay (Tox21).

Inconclusive results are not listed. Entries that show only a call come without a potency. Calls of active or inactive are those of the source. The call rests on the fitted dose curve; in most records, active means well fitted inhibition curve with a large enough effect in the signal ratio in the repeat runs (not every such curve was filed as active); inconclusive means weak or mixed curves, or effect the other way; inactive means no such curve, though single readings can be large or run the other way; the % refers to the signal ratio.
Potency means the concentration at half of the fitted maximal effect.

In the assay the target is Estrogen receptor beta (Homo sapiens) (UniProt Q92731). In words: qHTS assay to identify small molecule antagonists of the estrogen receptor beta (ER-beta) signaling pathway (AID 1259378). As to conditions: ER-beta-UAS-bla HEK293T, beta-lactamase FRET ratio, 16 h; series mostly up to 92.4 µM. An excerpt: National Center for Advancing Translational Sciences [NCATS]
Estrogen receptor beta (Homo sapiens), sequence (Q92731 whole entry, looked up): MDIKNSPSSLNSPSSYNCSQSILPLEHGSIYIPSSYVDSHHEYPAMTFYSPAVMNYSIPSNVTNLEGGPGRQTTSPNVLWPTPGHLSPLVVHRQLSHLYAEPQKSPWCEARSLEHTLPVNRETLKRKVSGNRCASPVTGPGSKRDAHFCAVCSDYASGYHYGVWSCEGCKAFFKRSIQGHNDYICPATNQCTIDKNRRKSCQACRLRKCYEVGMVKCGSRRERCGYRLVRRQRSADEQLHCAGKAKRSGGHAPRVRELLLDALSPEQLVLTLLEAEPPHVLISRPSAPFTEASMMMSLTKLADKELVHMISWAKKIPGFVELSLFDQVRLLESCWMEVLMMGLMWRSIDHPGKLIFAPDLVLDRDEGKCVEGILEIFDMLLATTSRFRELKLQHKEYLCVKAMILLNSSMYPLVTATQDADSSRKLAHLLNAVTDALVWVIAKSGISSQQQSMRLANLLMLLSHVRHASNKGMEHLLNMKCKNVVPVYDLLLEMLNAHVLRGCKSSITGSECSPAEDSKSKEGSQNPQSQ
NIH Chemical Genomics Center [NCGC]
U.S. Environmental Protection Agency [EPA]
National Institutes of Environmental Health Sciences [NIEHS]
National Toxicology Program [NTP]
U.S. Food and Drug Administration [FDA]
Estrogen receptor (ER), a nuclear hormone receptor, plays an important role in development, metabolic homeostasis and reproduction. Two subtypes of ER, ER-alpha and ER-beta, have similar expression patterns with some uniqueness in both types. Endocrine disrupting chemicals (EDCs) and their interactions with steroid hormone receptors like ER causes disruption of normal endocrine function. To identify the compounds that inhibit ER signaling, an ER-beta-UAS-bla GripTite cell line (Life Technologies, Madison, WI, USA) containing a beta-lactamase reporter gene under the control of an UAS response element was used to screen Tox21 10K compound library.
Tox21 Assay Protocol Summary:
ER-beta-UAS-bla HEK293T cells were dispensed at 2,000 cells/4 uL of assay medium containing 2% charcoal stripped FBS per well into black wall/clear-bottom 1536-well plates using a Multidrop Combi (ThermoFisher Scientific, Waltham, MA) dispenser. After the assay plates were incubated at a 37C and 5% CO2 for 6 hr, 23 nL of compounds dissolved in DMSO, positive controls or DMSO only was transferred to the assay plate by a Pintool station (Kalypsys, San Diego, CA), followed by addition of 1 uL (1nM as final concentration) of 17-beta-estradiol (E2) in assay medium using a BioRAPTR FRD (Flying Reagent Dispenser, Aurora Discovery, San Diego, CA). The plates were incubated at 37C and 5% CO2 for 16 hr. Then 1 uL of LiveBLAzerTM B/G FRET substrate was added using a Flying Reagent Dispenser, the plates were incubated at room temperature for 2 hours, and fluorescence intensity was measured by an Envision plate reader (PerkinElmer, Shelton, CT).
In general terms: qHTS replaces the single test concentration by a dilution series.
In the case of `CCCCN(CCCC)C(C(N)=O)c1ccc(OC)cc1` (stereo not given), the Potency entry was “inactive”.

Regarding `NCCNCCO`, the Potency result is “inactive”.

With `OC(CCN1CCCC1)(c1ccccc1)C1CCCCC1` (stereo not given), the Potency entry was “inactive”.

For the molecule `CC1CC(OC(=O)C(O)c2ccccc2)CC(C)(C)N1C` (stereo not given), the Potency result was “inactive”.

As for `O=C1NCCN1CCO`, the Potency entry was “inactive”.

As for `CCC(=O)OC`, the Potency entry is “inactive”.

On to `O=c1[nH]c2ccc(Cl)cc2o1`, for which the Potency entry is “inactive”.

On to `C=Cc1ccc(S(=O)(=O)O)cc1`, for which the Potency entry is “inactive”.

For `O=C(Cn1ccnc1[N+](=O)[O-])NCCO`, the Potency entry was “inactive”.

On to `O=C(OC(=O)c1ccccc1)c1ccccc1`, for which the Potency entry was “inactive”.

Consider `Cc1cscn1`, for which the Potency result was “inactive”.

In the case of `c1ccc2sc(SN(C3CCCCC3)C3CCCCC3)nc2c1`, the Potency result was “inactive”.

With `CC1CC(C)C(=O)C1=O` (stereo not given), the Potency result is “inactive”.

Take `Nc1cccc2c1CN(C1CCC(=O)NC1=O)C2=O` (stereo not given): the Potency entry is “inactive”.

On to `C=C1C[C@@]23CC[C@H]4[C@@](C)(CCC[C@@]4(C)C(=O)O[C@@H]4O[C@H](CO)[C@@H](O)[C@H](O)[C@H]4O)[C@@H]2CC[C@]1(O[C@@H]1O[C@H](CO)[C@@H](O)[C@H](O[C@@H]2O[C@H](CO)[C@@H](O)[C@H](O)[C@H]2O)[C@H]1O[C@@H]1O[C@H](CO)[C@@H](O)[C@H](O)[C@H]1O)C3`, for which the Potency result was “inactive”.

Turning to `C=C1CCC2CC1C2(C)C` (stereo not given), the Potency result was “inactive”.

For the molecule `CC(C)(C)C(=O)C(=O)O`, the Potency result is “inactive”.

For the molecule `CCCCCCCC/C=C\CCCCCCCCO`, the Potency entry was “inactive”.

For `CCOC(=O)OC(C)OC(=O)[C@@H]1N2C(=O)[C@@H](NC(=O)[C@H](N)c3ccccc3)[C@H]2SC1(C)C` (stereo not given in full), the Potency entry was “inactive”.

On to `CC(=O)OCC[N+](C)(C)C`, for which the Potency result was “inactive”.

Regarding `C=CC(=O)[O-].C=CC(=O)[O-].[Zn+2]`, the Potency result was “inactive”.

On to `Cc1cc(O)ccc1O`, for which the Potency is 55.1 µM (active).

`CCN(CC)CCNC(=O)COc1ccc(OC)cc1`: the Potency result is “inactive”.

With `Cc1ccccc1S`, the Potency result is “inactive”.

Take `Cc1ccc(CO)cc1`: the Potency entry is “inactive”.

On to `Cc1cc2c(OCC(CNC(C)(C)C)OC(=O)c3ccccc3)cccc2[nH]1` (stereo not given), for which the Potency entry is “inactive”.

For the molecule `C/C=C/C=C/C=O`, the Potency result is “inactive”.

On to `CC(C)=CC(=O)C=C(C)C`, for which the Potency result was “inactive”.

Consider `CC(=O)OCC(=O)NCCCOc1cccc(CN2CCCCC2)c1`, for which the Potency entry is “inactive”.

On to `C[C@@H](CN(C)C)CN1c2ccccc2Sc2ccccc21`, for which the Potency was 23.7 µM (active).

Turning to `CCC=CC#N`, the Potency result is “inactive”.

For `CCC1(CO)COCOC1`, the Potency entry is “inactive”.

With `CC(C)=CCC/C(C)=C/CC/C(C)=C/CCC(=O)OC/C=C(\C)CCC=C(C)C`, the Potency result was “inactive”.

With `O[C@@H]1CO[C@H]2[C@@H]1OC[C@@H]2O`, the Potency entry was “inactive”.

`COC(=O)C1=C(C)NC(C)=C(C(=O)O[C@@H]2CCCN(Cc3ccccc3)C2)[C@@H]1c1cccc([N+](=O)[O-])c1`: the Potency is 26.6 µM (active).

Turning to `COc1ccccc1NC(=O)c1cc2ccccc2cc1O`, the Potency was 17.2 µM (active).

`O=c1[nH]ncc2ccccc12`: the Potency entry is “inactive”.

As for `Oc1c(I)cc(I)c2cccnc12`, the Potency is 6.68 µM (active).

In the case of `C=C(C)C(=O)OCCCCCCCCCCCCC`, the Potency result was “inactive”.

As for `O=C(/C=C/c1ccccc1)OCCc1ccccc1`, the Potency result is “inactive”.
